The list shows a part of the results. Active and inactive are the calls of the source. Cut-off read from the data, not from the text of the source, unless noted: active = inhibition above about 28%; inactive = the rest.
Molecular target: Photoreceptor-specific nuclear receptor (Homo sapiens) (UniProt Q9Y5X4)
Sequence (Q9Y5X4 whole entry, looked up): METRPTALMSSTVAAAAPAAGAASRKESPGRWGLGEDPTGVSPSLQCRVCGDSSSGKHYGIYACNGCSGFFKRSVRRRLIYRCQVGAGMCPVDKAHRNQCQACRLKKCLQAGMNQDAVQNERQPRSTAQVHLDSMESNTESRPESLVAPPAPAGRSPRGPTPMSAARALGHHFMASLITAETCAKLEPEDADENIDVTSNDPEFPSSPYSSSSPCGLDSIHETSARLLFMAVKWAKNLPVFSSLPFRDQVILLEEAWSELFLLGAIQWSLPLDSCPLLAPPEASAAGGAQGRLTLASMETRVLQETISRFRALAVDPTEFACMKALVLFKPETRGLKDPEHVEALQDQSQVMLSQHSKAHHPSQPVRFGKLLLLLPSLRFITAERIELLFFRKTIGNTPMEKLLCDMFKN
Test: NR2E3 agonist confirmation in cells, cell-based, luminescence, CHO-S two-hybrid (AID 624378;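 active = average inhibition above a cutoff equal to the mean inhibition of all tested compounds plus one SD, cut at about 70% in these data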;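 note: 0% = DMSO in NR2E3 cells and 100% = DMSO in cells lacking NR2E3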)
Details: CHO-S mammalian two-hybrid NR2E3-NCOR, luciferase luminescence; at 3.98 µM; stronger effect = higher value
For `COc1cccc(CNc2nc(NCc3cccs3)nc3ccsc23)c1`, the inhibition was 67.6% (inactive).
For `CCCOc1ccc(Cc2c(Cl)nc(SC)nc2NC)cc1`, the inhibition was 94.6% (active).
With `C#Cc1ccc(NC(=O)C2(C)CCN2C(=O)Cc2ccc(-c3ccccc3)cc2)cc1` (stereo not drawn) the inhibition was 50.6% (inactive).

System: not listed separately
Test: GAL4-VP16 reporter modulators, confirmation, counter-screen for NR2E3 agonist project, cell-based, luminescence, CHO-S, high throughput (AID 624379;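 active = mean inhibition above a cutoff equal to the average over all tested compounds plus one standard deviation, cut at about 70% in these data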;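 note: luciferase from a UAS reporter driven by GAL4-VP16 transactivation; 0% = DMSO with VP16-transfected cells and 100% = DMSO with cells lacking VP16; higher means less reporter light so more repression of VP16 activity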)
Details: CHO-S GAL4-VP16 luciferase reporter, at 3.98 µM, stronger effect = higher value
For `COc1cccc(CNc2nc(NCc3cccs3)nc3ccsc23)c1`, the inhibition was 47.4% (inactive).
In the case of `CCCOc1ccc(Cc2c(Cl)nc(SC)nc2NC)cc1`, the inhibition is reported as 85.9% (active).
With `C#Cc1ccc(NC(=O)C2(C)CCN2C(=O)Cc2ccc(-c3ccccc3)cc2)cc1` (stereo not drawn) the inhibition was 52.9% (inactive).

System: not listed separately
Test: StAR promoter reporter inhibitors, counter-screen for LRH-1 inverse agonist project, cell-based, luminescence, high throughput (AID 651611)
Details: StAR promoter luciferase reporter counterscreen, at 3.6 µM, stronger effect = higher value
In the case of `CN(C)c1ccc(Sc2ccc3nc(N)nc(N)c3c2)cc1`, the inhibition is reported as 60.9% (active).
In the case of `NS(=O)(=O)c1ccc(N=Nc2c(O)[nH]c3ccc(Br)cc23)cc1`, the inhibition is reported as 38.4% (active).
In the case of `NC(=O)[C@H]1CC2(CC(c3cccc(NC(=O)COc4ccc(Cl)cc4)c3)=NO2)CN1C(=O)Cc1ccc([N+](=O)[O-])cc1` (stereo partly drawn), the inhibition is reported as 13.5% (inactive).
With `COCCn1c(SCCCC(=O)c2ccc(Br)cc2)nnc1-c1ccncc1` the inhibition was 6.33% (inactive).
With `CC1(c2ccc3ccccc3c2)NC(=O)N(CC(=O)N2CCN(Cc3ccccc3)CC2)C1=O` (stereo not drawn) the inhibition was 12.2% (inactive).
With `O=C(N/N=C/c1ccc(O)cc1)c1ccc(COc2cc(Cl)ccc2Cl)o1` the inhibition was 22.3% (inactive).
With `COc1ccc(CNC(=O)c2cccc3c(-c4cccnc4)coc23)cc1OC` the inhibition was 48.5% (active).
In the case of `CN(Cc1ccccc1)C(=O)c1ccc(NC(=O)Cc2ccc(NC(=O)C3CCCN(C(=O)CCc4ccccc4)C3)cc2)cc1` (stereo not drawn), the inhibition is reported as 29% (active).
For `CN(C)CCNc1ccc2nnn3c4ccc(O)cc4c(=O)c1c23`, the inhibition was 47.1% (active).
With `CCCOc1ccc(Cc2c(Cl)nc(SC)nc2NC)cc1` the inhibition was 4.85% (inactive).
With `O=C(Nc1nonc1NC(=O)c1cccs1)c1cccs1` the inhibition was 30.2% (active).
For `CN(C(=O)c1cccc(NC(=O)Cc2ccc(NC(=O)C3CCCN(C(=O)CCc4ccccc4)C3)cc2)c1)C1CCCCC1` (stereo not drawn), the inhibition was 24.3% (inactive).
In the case of `COc1cccc2c1C(=O)c1c(O)c3c(c(O)c1C2=O)CC(O)(C(C)=O)CC3OC1CC(O)C(O)C(C)O1` (stereo not drawn), the inhibition is reported as 29.2% (active).
For `Cc1sc2ncnc(NCC3COc4ccccc4O3)c2c1C` (stereo not drawn), the inhibition was 18% (inactive).
In the case of `Cc1ccc(S(=O)(=O)CC2CSc3nc4ccccc4n32)cc1` (stereo not drawn), the inhibition is reported as 22.6% (inactive).
In the case of `CC1(C)CC(N2CCCC2)=CC(=[N+]2CCCC2)C1`, the inhibition is reported as 12% (inactive).
With `CC(=O)NC(c1ccc(Cl)cc1Cl)c1ccc2cccnc2c1O` (stereo not drawn) the inhibition was 85.4% (active).
For `O=C(CSc1nnc(Cn2nnc3ccccc32)o1)N(Cc1ccc(F)cc1)c1ccccc1`, the inhibition was 24.2% (inactive).
For `COc1cccc2c1C(=O)c1c(O)c3c(c(O)c1C2=O)C[C@@](O)(C(=O)CO)C[C@@H]3OC1CC(N)C(O)C(C)O1` (stereo partly drawn), the inhibition was -14.6% (inactive).
With `Cc1cccc(-n2c(CNC(=O)c3ccccc3)nnc2SCC(=O)Nc2nccs2)c1` the inhibition was 10.2% (inactive).
For `Cc1ccc(C#CC[N+]2(CC#Cc3ccc(C)cc3)CCCCC2)cc1`, the inhibition was 40.5% (active).
In the case of `CCN(CC)S(=O)(=O)c1cc(NC(=O)CNc2cccc(S(=O)(=O)N3CCCC3)c2)ccc1C`, the inhibition is reported as 21.6% (inactive).
